Only some compounds are listed: those with a hit (about 6.5% of all), similar ones and a draw of the others.
Lassa entry inh: Lassa virus entry inhibition; Lassa virus pseudotype entry inhibition, cell reporter; Potency, µM (series often up to 37.9 µM), without a hit: top-dose activity change, negative = inhibition, most hits filed as inhibitors; 300,000 tested, 1.2% active; calls by dose curve; tested in HEK293 cells; also: potency is read from the fitted curve at half-maximal effect; nearly all actives have a fitted effect of over 50% in size
FMDV inh: blocks foot and mouth disease virus | FMDV antiviral cell-based qHTS | Potency, µM (series often up to 57.9 µM), inactives show top-dose activity change, negative = inhibition, actives largely listed as inhibitors | 410,000 tested, 1.2% active | AID 1159524; calls by dose curve; tested in HEK293T cells; also: read-out not given here; potency is read from the fitted curve at half-maximal effect; nearly all actives have a fitted effect of over 45% in size
Vaccinia Venus: vaccinia inhibition (Venus reporter); 330,000 tested, 0.46% active; Potency, µM (highest dose often 36.5 µM), for the others: top-dose activity change, negative = inhibition, most hits filed as inhibitors; Vaccinia virus Venus reporter expression, fluorescence; AID 720580; calls by dose curve; tested in A549 cells; also: potency is read from the fitted curve at half-maximal effect; nearly all actives have a fitted effect of over 30% in size
Vaccinia mCherry: vaccinia inhibition (mCherry reporter); AID 720579; 310,000 tested, 0.63% active; Vaccinia virus mCherry reporter infection, fluorescence; Potency, µM (doses to about 36.5 µM), without a hit: top-dose activity change, negative = inhibition, actives largely listed as inhibitors; calls by dose curve; tested in A549 cells; also: potency is read from the fitted curve at half-maximal effect; nearly all actives have a fitted effect of over 35% in size
HCMV inh: blocks human cytomegalovirus replication | HFF cells, HCMV-luciferase reporter, 72 h; stronger effect = lower value | activity change, negative = inhibition, % at 57.5 µM | 410,000 tested, 4.5% active | AID 1259415; in the data active = activity change below about -60%; inconclusive = no clear call, values can overlap the other calls; inactive = above about -39%
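Screen run at 2 compound doses on HFFs infected with reporter HCMV, MOI 1 PFU/cell. Luciferase activity from cell lysates at 72 h post infection gave inhibition relative to buffer-only and Salinomycin wells.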
Marburg entry inh: blocks Marburg virus binding to or entry into cells; Marburg virus pseudotyped entry inhibition, cell reporter; Potency, µM (series often up to 37.8 µM), for the others: at the top dose activity change, negative = inhibition, actives largely listed as inhibitors; AID 540276; 300,000 tested, 1.8% active; calls by dose curve; tested in HEK293 cells; also: potency is read from the fitted curve at half-maximal effect
The depositor's hits bear a star; i = inactive; ? = inconclusive; / = no result shown; + = active, no number; [ ] = dose if it differs, or a comment. % is scaled to controls: 0 for no effect and ±100 for the full control effect.

SMILES	Lassa entry inh	FMDV inh	Vaccinia Venus	Vaccinia mCherry	HCMV inh	Marburg entry inh
Cc1cn([C@H]2C[C@H](O)[C@@H](CCC(=O)NCCc3cnc[nH]3)O2)c(=O)[nH]c1=O	/	-12.4%	-2.7%	i	-19.6	/
Cc1ccc2c(c1)N(CC(=O)NCc1ccccc1Br)C(=O)c1cccnc1O2	?	-5.4%	-17.8%	i	0.0	/
Cc1csc(SCC(=O)NCC2Cc3cc(-c4cncnc4)ccc3O2)n1 (stereo not drawn)	/	17.1%	-16.7%	-2.1%	/	/
Cc1nc(C)c(C(=O)Nc2ccc(Oc3ccccc3)cc2)o1	?	-29.8%	-18.1%	-4.4%	-89.4*	-15.3%
CC1=C(CC/C(C)=N/NC(N)=S)C(C)(C)CCC1	?	-14.1%	/	/	-23.6	20.6µM*
CCCN(C/C=C\I)[C@@H]1CCc2ccc(O)cc2C1	/	-16.7%	/	/	/	/
Cc1onc(-c2ccccc2)c1C(=O)N/N=C/c1cc(Br)c(Br)o1	?	25.1µM*	0.0%	i	-28.0	?
Nc1nn2c(-c3ccccc3)cc(=O)[nH]c2c1N=Nc1ccc(Br)cc1	/	-3.1%	?	15.8µM*	9.2	/
COc1cc(C)nc(OCCNC(=O)COc2ccc(Cl)cc2Cl)n1	-5.7%	-14.0%	-14.2%	/	-60.4*	?
O=C(Cc1ccccc1)N1CCNCC1	7.9%[46.1 µM]	7.8%	-6.7%	-13.2%	-17.5	-6.7%[46.1 µM]
Cc1ccc(NS(=O)(=O)c2cccc(C(=O)NC3CCN(Cc4ccccc4)CC3)c2)cc1	-12.5%	-28.3%	?	?	?	?
COc1cc2c(c(OC)c1OC)C1(c3ccccc3)CCCCCC1[C@@H]2NC(=O)C(F)(F)F (stereo partly drawn)	?	/	/	/	/	-15.2%[14.2 µM]
CCOC(=O)c1cnc2ccc(OCC)cc2c1NCCc1ccc(OC)c(OC)c1	?	28.2µM*	-15.3%[7.34 µM]	-10.8%[7.34 µM]	-8.9	?
Cc1ccnn1-c1ccc(C(=O)OCC(=O)Nc2ccc(F)cc2)cc1	-4.3%	73.4%	-13.1%	-10.8%	-3.6	?
O=[N+]([O-])c1ccc(/C=N/Nc2ccnc3cc(Cl)ccc23)o1	-16.1%[46.1 µM]	22.4%	?	15.8µM*	-66.1*	?
Cc1ccc(NC(=O)Cn2cnc(C(=O)Nc3ccc(C)c(C)c3)n2)cc1C	/	-9.6%	-0.9%	-0.6%	-0.6	3.9%
O=c1c2ccccc2cnn1-c1ccc2ccccc2c1	10.3µM*	?	/	/	45.4	?
COc1cc(=O)n2c(c1C(=O)NC(C)c1ccco1)CCN(C(=O)c1cccc(C)c1C)CC2 (stereo not drawn)	/	27.0%	-8.4%	-11.5%	/	/
COc1ccc(N2CCN(CC(O)COC(c3ccc(F)cc3)c3ccc(F)cc3)CC2)cc1 (stereo not drawn)	/	-19.3%	/	/	-28.5	/
O=C(C1CCC1)N1CC(=O)N2[C@H](CO)[C@@H](c3ccc(Br)cc3)[C@@H]2C1	/	/	/	/	-5.2	/
COc1ccc(Nc2nc(N3CCCC3)c3ccccc3n2)cc1	?	?	10µM*	8.91µM*	-6.9	1.58µM*
CN(C)CCCNc1cc(O)c2ncccc2c1	/	?	/	/	-77.6*	/
COc1cccc([C@@H]2Oc3ccc(Br)cc3C(=O)[C@@H]2OC(=O)Nc2cc(OC)c(OC)c(OC)c2)c1	/	/	/	/	/	5.2%[14.2 µM]
Oc1c(N=Nc2nn[nH]n2)ccc2ccccc12	/	?	?	?	-85.0*	/
Cc1ccnc(NC(=S)NC(=O)/C=C/c2ccccc2)c1	20.6%	/	-2.7%	-14.3%	22.1	4.0%
SMILES	Lassa entry inh	FMDV inh	Vaccinia Venus	Vaccinia mCherry	HCMV inh	Marburg entry inh
COc1ccc(CCNC(=O)c2csc3c2CCCCC3)c(OC)c1	/	-10.2%	-9.8%	-11.9%	?	?
CC(C)c1cccc(-c2nc3c(NC4CCC(O)CC4)nccc3[nH]2)c1 (stereo not drawn)	/	/	/	/	-6.3	/
N=c1c(C(=O)NCC2CCCO2)cc2c(=O)n3ccccc3nc2n1Cc1ccccc1Cl (stereo not drawn)	?	-23.2%	-5.5%	i	-101.4*	11.2µM*
CC(=O)c1c(C)[nH]c(C(=O)OCC(=O)Nc2cccc(S(=O)(=O)N3CCCC3)c2)c1C	?	14.1µM*	-24.1%	-5.7%	-65.1*	?
Cc1cc(S(=O)(=O)N2CCCC(N3CCOCC3)C2)c(C)cc1Cl (stereo not drawn)	-3.7%	?	-8.2%	-1.7%	-24.2	?
CCCCCCN1C[C@H](O)[C@@H](n2cc(COC(=O)c3ccccc3)nn2)C[C@@H]1c1ccccc1	/	-15.3%	-4.9%	i	-11.2	/
CC(=O)/C=C\c1cn(-c2ncc(C(F)(F)F)cc2Cl)c2ccccc12	?	31.6µM*	-29.2%	/	-11.1	?
CCN(CC)C(=O)Cn1cc(/C=C2\C(=O)NC(=O)N(c3ccccc3F)C2=O)c2ccccc21	?	25.1µM*	-14.7%	-2.9%	194.9	?
COc1ccc(-c2[nH]ncc2Oc2ccccc2OC)c(O)c1	1.1%	-16.1%	/	/	3.8	-18.6%
O=C1NCN(c2ccccc2)C12CCN(CCCC(c1ccc(F)cc1)c1ccc(F)cc1)CC2	10.3µM*	?	-11.8%	-25.7%	58.2	2.06µM*
Cn1c(=O)c2[nH]c(CCCCc3nc4ccccc4[nH]3)nc2n(C)c1=O	-0.1%	-8.1%	-7.4%	i	-15.1	0.5%
O=[N+]([O-])c1ccc(N/N=C/c2sc(N3CCOCC3)nc2-c2ccccc2)c(S(=O)(=O)Nc2ccc(Cl)cc2)c1	/	?	/	/	-88.3*	/
CN(C)c1ccc(CNC(=O)c2cnc3sc(N4CCOCC4)nn3c2=O)cc1	?	-5.3%	-6.5%	-5.1%	-32.3	/
CCN(CCCl)c1cc(CN(C)C)cc(NC(=O)c2ccc(C(=O)Nc3cc(CN(C)C)cc(N(CC)CCCl)c3)cc2)c1	?	?	2.82µM*	1.26µM*	-101.1*	?
O=C(Nc1ccc(N2CCCC2)c(Cl)c1)c1ccco1	11.6µM*	/	-19.0%	-1.8%	-89.6*	?
CC(=NNC(=S)N1CCCCCC1)c1cccc2cccnc12	?	21.1%	?	?	-74.9*	?
COc1ccc(-c2nsc(SCC(=O)NCC3CCCO3)n2)cc1 (stereo not drawn)	-16.3%[46.1 µM]	-7.0%	-12.8%	i	-77.3*	1.1%[46.1 µM]
COc1cc(-c2cc(C)c3c(OC)ccc(OC)c3n2)cc2c1OCCN(C(=O)CCn1ccc(C)n1)C2	/	-13.4%	-1.6%	-11.7%	/	/
Cc1ccc(NS(=O)(=O)c2cc(C(=O)NCc3ccncc3)ccc2C)cc1	-10.3%	96.5%	-6.3%	i	70.1	?
COc1ccc(-c2nc3ccc(NS(=O)(=O)c4ccc(C)cc4)cc3o2)cc1	-9.3%[46.1 µM]	6.3%	-8.7%	1.1%	-13.4	-26.8%[46.1 µM]
CCc1nc2cc(C(=O)NC3CCS(=O)(=O)C3)cc(NC(=O)c3ccccc3OC)c2n1C (stereo not drawn)	/	-11.1%	-8.6%	i	/	/
CCOC(=O)C1=C(C)N(c2ccc(C)c(C)c2)C(=O)/C1=C\c1ccco1	2.4%	-1.3%	/	/	5.5	-24.8%

High-throughput results deposited in PubChem by National Center for Advancing Translational Sciences (NCATS).
